Measured values published in ChEMBL document CHEMBL4888484, “Replenishing the malaria drug discovery pipeline: Screening and hit evaluation of the MMV Hit Generation Library 1 (HGL1) against asexual blood stage Plasmodium falciparum ,using a nano luciferase reporter read-out” (2022).
About 410 (8.5%) of roughly 4,800 compounds showed an effect of 50% or more. This is one part of a sample in which strong results are shown more often than they occur.

These compounds were tested on Plasmodium falciparum (assay: Confirmatory screen in NF54 pLDH assay, in single point, at 2uM, 72h). Settings: timepoint 72 hour.
Type: functional, Erythrocyte

In order of rising “% Inhibition” value:
1. COc1ccccc1N1CCN(CC(=O)Nc2c3c(nc4ccccc24)N(c2cccc(C)c2)CC3)CC1  -24%
2. O=C(CCNC(=O)C1CC1c1c(F)cccc1Cl)NC1CCS(=O)(=O)C1 (configuration not stated)  -19%
3. CCN1CCC2CCC(C1)N2C(=O)Nc1ccc(OC2CCC2)c(F)c1 (configuration not stated)  -18%
4. Cc1ccccc1[C@H]1CCN(c2ccc(NC(=O)c3ccc(Cl)cc3)c(C(=O)O)c2)C1  -17%
5. O=C(CC1COCCN1C(=O)C1CCc2ccccc21)c1ccco1 (configuration not stated)  -17%
6. CC(C)(C)OC(=O)N1CC(NC(=O)C2CC2c2ccccc2C(F)(F)F)C1 (configuration not stated)  -16%
7. CCN(C[C@H]1CCCO1)C(=O)c1cnc(Cc2ccccc2)s1  -15%
8. Cc1ccc(NC(=O)Nc2c(C3=CCCCC3)c(C)nn2C)cc1C  -13%
9. O=C1C[C@H](c2nc3cc(Cl)ccc3o2)CN1c1ccc(F)cc1  -13%
10. CCn1cc(C(=O)N(C2CCCCC2)C2CCCCC2)c(C)n1  -13%
11. O=C(c1ccccc1Cl)N1CCC[C@H](n2cnc3ccccc3c2=O)C1  -12%
12. Oc1cc(-c2ccc(F)cc2)nn1-c1nc2ccccc2[nH]1  -11%
13. Cc1ccc(NC(=O)C2C3NC(=O)N(c4ccccc4)C2(C)Oc2ccc(C)cc23)c(C)c1 (configuration not stated)  -9%
14. COc1ccsc1S(=O)(=O)N(CCN(C)C)C1CCCC1  -9%
15. Cc1ccc(CNc2ccc(S(C)(=O)=O)cc2)c(=O)n1C  -9%
16. Cc1cc(C)c(C(=O)O)cc1NC(=O)c1oc(C2CC2)nc1C  -8%
17. O=C1c2ccccc2[C@@H](Nc2ccc3c(c2)OCCO3)N1c1ccccn1  -8%
18. CCCNC(=O)Cn1nc2cc(-c3ccc(OC)cc3)nc(C)n2c1=O  -8%
19. CCc1c([C@H](C)S(=O)(=O)c2ccccc2)[nH]c(=O)n1Cc1cccs1  -7%
20. Cc1n[nH]c(C)c1NC(=O)CN1CC(C)OC(C)C1 (configuration not stated)  -7%
21. CCN1CCN(c2nc(O)c3c(n2)NC(=O)C[C@H]3c2cccc(F)c2)CC1  -7%
22. OC(CC(Nc1ccc(Cl)cc1)c1ccccc1)c1ccccc1 (configuration not stated)  -7%
23. Cc1ccccc1CNC(=O)[C@H]1CCCN(c2nc3cccnc3n(Cc3ccccc3)c2=O)C1  -6%
24. Cc1ccc(C(=O)Nc2ccc(N3CCN(CCC#N)CC3)cc2C(=O)O)cc1  -6%
25. CCc1nnc(NC(=O)NCc2c[nH]nn2)s1  -6%
26. C[C@H](Nc1nc(N2CCCCC2)nc2ccccc12)c1ccccc1  -6%
27. CC(=O)NCCNC(=O)Nc1ccccc1N(C)C1CCCC1  -5%
28. COC(=O)C1(NC(=O)c2scnc2C)CCCCC1  -5%
29. Cc1ccc(NC(=O)CC(=O)O)c(C)c1  -5%
30. CC1COCCC1NCc1ncn(Cc2cccc(F)c2)n1 (configuration not stated)  -4%
31. Cc1ccc(-c2nc3ncccn3c2Nc2ccc3c(c2)OCCO3)o1  -4%
32. O=C(c1csc(C(=O)N2CCCC2)n1)N1CCN(Cc2ccccc2)CC1  -4%
33. COc1ccc(CNc2nc(-c3nnc(-c4ccccc4)o3)nc3ccccc23)cc1  -3%
34. CN1CCN(c2nc(-c3cccc(C(F)(F)F)c3)nc3c2cnn3Cc2ccccc2)CC1  -3%
35. C[C@H]1CS(=O)(=O)N(c2ccc(C(=O)Nc3ccccc3Oc3ccccc3)c(Cl)c2)C1=O  -3%
36. O=C(CN1CCCC1)N1CCCN(S(=O)(=O)c2ccccc2)[C@H]1c1ccccc1  -2%
37. Cc1ccc(NC(=O)Cn2c(C)cc(=O)c3sccc32)cc1Cl  -2%
38. O=C(CN1CCN(Cc2ccccc2F)C1=O)NC1CCCCCCC1  -2%
39. Cc1cc(N)n(-c2nc(-c3ccccc3)cc(=O)[nH]2)n1  -1%
40. O=S1(=O)CCC(NCCC2CCCO2)c2cc(F)c(F)cc21 (configuration not stated)  -1%
41. O=S(=O)(C1CC1)N1CC[C@H](CO)C1  0%
42. CC(C)(C)C(=O)/C(=N\OC(=O)Nc1ccc(Cl)cc1)n1cncn1  0%
43. CCCCn1nnc(N(C(=O)c2cccc3c(Br)cccc23)C(=O)c2cccc3c(Br)cccc23)n1  0%
44. CCN(CC)c1ccc(C(=O)C(F)(F)F)c(O)c1  0%
45. CC(=O)N1CC[C@H](CC(=O)N(C)Cc2ccccc2)C1  0%
46. O=C(Cn1cnc2nc(N3CCCCC3)sc2c1=O)Nc1cc(Cl)cc(Cl)c1  1%
47. CC1CCC2C(CCC(C)N2C(=O)c2cc3nc4c(c(C(F)(F)F)n3n2)CCc2ccccc2-4)C1 (configuration not stated)  1%
48. COc1cccc(CNCCCN2CCOCC2)c1OCc1ccc(F)cc1Cl  1%
49. COc1ccc2nc(N3CN(Cc4ccccc4)CN(c4nc5ccc(OC)cc5s4)C3)sc2c1  1%
50. O=c1[nH]c2ccccc2c(NCc2ccccc2)c1N1CCN(c2ccccc2)CC1  1%
51. O=C(Nc1ccc(N2CCOCC2)c(F)c1)OCc1ccccc1  2%
52. CCOc1c(CNCCN(C)C)cc(Br)cc1OC  3%
53. c1ccc2oc(-c3ccnc4nncn34)cc2c1  3%
54. CCC(=O)OCCN1CCN(CCN(C(=O)CC)c2ccc(C3CCCC3)cc2)CC1  3%
55. O=S(=O)(c1ccc(Cl)cc1)n1ccc(C2CC2)n1  4%
56. Cc1cccn2cc(CN(C)[C@H](c3ccccn3)C3CC3)nc12  4%
57. Cc1cnn(CCCNC(=O)c2ccc3[nH]c4c(c3c2)CCCC4)c1  5%
58. Cc1ccccc1CC(=O)Nc1ccc(-c2nc3ncccc3o2)cc1  5%
59. NS(=O)(=O)c1ccc(CCNc2nc(-c3ccccc3)nc3ccccc23)cc1  5%
60. O=S(=O)(Cc1ccccc1)N1CCC2(CCCCC2)C1  6%
61. Cc1nn(C)cc1-c1n[nH]cc1Br  7%
62. CCCCCC1CCC(c2ccc(-c3ccc(CC)cn3)cc2F)CC1 (configuration not stated)  7%
63. N#Cc1ccc2c(c1)N(Cc1ccccc1F)C(=O)[C@@H]1CCCN21  7%
64. O=C(N[C@@H](N1CCOCC1)C(Cl)(Cl)Cl)c1ccccc1Cl  8%
65. CC1(C)c2ccccc2CCN1C(=O)CCc1ncc(-c2ccccc2)o1  8%
66. CC(C)c1ccc(N2C(=O)[C@H](CC(=O)N3CCN(C)CC3)N=C2O)cc1  9%
67. COc1ccc2ncc(=O)n(CCOc3ccccc3)c2c1  9%
68. CNc1nccc(OCc2ccccc2)n1  9%
69. CO[C@H]1CCOC2(CCN(C(=O)c3ccccc3F)CC2)C1  9%
70. CN(C(=O)Cn1c(=O)n(-c2cc(F)cc(F)c2)c(=O)c2sccc21)c1ccccc1  9%
71. O=C(CN1CCOCC1)N1CCN(CCCOc2ccccc2)CC1  9%
72. Cc1c[nH]c(=O)n1-c1ccc(C(=O)NCCc2cc(F)cc(F)c2)cc1  10%
73. COc1ccc2cc3n(c2c1)C[C@](C(=O)NC1CCCCCC1)(c1ccccc1)N(Cc1cccc(Br)c1)C3=O  10%
74. CN(c1nc2c(cnn2C)c(=O)[nH]1)C1CCCC1c1ccc(C(F)(F)F)cc1 (configuration not stated)  10%
75. COc1ccc(OC)c(-c2csc(N3C(=O)CC4CS(=O)(=O)CC43)n2)c1 (configuration not stated)  10%
76. COc1cccc(-c2noc3nc(C)cc(C(=O)NCCCn4ccc(C)n4)c23)c1  11%
77. CC(C)(C)NC(=O)CNc1nnc(C2CC2)s1  12%
78. CCOc1cc(CNC2CCN(C(C)=O)CC2)ccc1OCc1c(F)cccc1Cl  13%
79. Cc1ccccc1CNC(=O)[C@H]1CCCN(c2nc3ccccc3[nH]c2=O)C1  13%
80. NC1(c2noc([C@@H]3CCCO3)n2)CCCCCC1  13%
81. COc1ncnc2c1CN(C(=O)c1cc3c(s1)CC[C@H](C)C3)CC2  13%
82. Cc1cc(N2CCN(c3ccccn3)CC2)n2cc(-c3ccccc3)nc2n1  14%
83. Cc1ccc(S(=O)(=O)Cc2nc(-c3ccc(C(=O)Nc4ccc(C)cc4Cl)cc3)oc2C)cc1  14%
84. Cc1ccccc1[C@H]1CC(=O)Nc2c1c(C)nn2-c1nncc(-c2ccc(Cl)cc2)n1  15%
85. Cc1nn(-c2nc3ccccc3[nH]2)c(O)c1Cc1ccccc1  17%
86. CCNc1ccnc(NCc2nc(-c3cccc(F)c3)c(-c3ccccn3)[nH]2)n1  22%
87. c1ccc(CCNc2nc(-c3ccccn3)cs2)cc1  31%
88. Cc1c(-c2ccc(F)cc2)[nH]c2ccc(CNc3nccc(N(C)C)n3)cc12  50%
89. CCN1CCN(C2CCN(c3ncc(F)c(OC)n3)CC2)CC1  50%
90. COc1nc(N2[C@@H]3CC[C@H]2C[C@@H](OC)C3)ncc1F  52%
91. Cc1ccc2nc(-c3cc4ccccc4o3)cn2c1  52%
92. Cc1ccc(C(=O)Nc2cc3c4c(c2)C2CCCC2CN4CC2CCCC32)cc1 (configuration not stated)  54%
93. CC1(C)Cc2nc3ccccc3c(NCc3ccccc3)c2[C@@H](O)C1  54%
94. COc1ccc2c(/C=C/c3cc[n+](C)cc3)cn(Cc3ccccc3)c2c1  62%
95. COc1ccccc1N(Cc1ccccc1)C1=NC(=[N+](Cc2ccccc2)c2ccccc2OC)c2ccccc21  67%
96. Cc1nn(-c2nc3ccccc3[nH]2)c(O)c1CCC(C)C  68%
97. C[C@@H](CNc1nc(-c2ccccc2)nc2nc(-c3ccc(Cl)cc3)oc12)N1CCCCC1  76%
98. CCCc1cc(-c2nc(-c3ccc(-n4nc(C)cc4N)cc3)no2)n(C)n1  88%
99. CNc1nc(NCc2ccccc2)nc2ccccc12  91%
100. CNc1nc(NCCc2ccccc2)nc2ccccc12  92%
101. CN1CCC(n2ncc3[nH]c(-c4ccc(C(F)(F)F)cc4)nc32)CC1  99%
102. CNc1nc(Nc2ccc3c(c2)OCCO3)nc2ccccc12  103%
